# Compound activity (PubChem BioAssay)
# In the library only some 12% were active in any assay of this set; here they are far more common.
# PostGolgi yeast: growth inhibition of a yeast mutant, post-Golgi transport screen; actives 0.9% (n = 98,000); AID 739; post-Golgi transport phenotypic cell assay; inhibition, % at 10 µM;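 also: yeast cells grown in 1536-well plates; yeast grown about 18 h at 30C before absorbance read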
# Cav32 inh: inhibitors of human Cav3.2 T-type calcium channel; O95180; Cav3.2-expressing cells, Fluo-4 calcium fluorescence FDSS; stronger effect = lower value; B-score at 10 µM; actives 4% (n = 100,000); AID 449739;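 active = single-dose well whose peak fluorescence ratio is a statistical outlier from its plate by either plate-standardised score or position-corrected B-score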
# PLAP activator: human PLAP activation; purified PLAP enzyme, luminescent substrate read-out; stronger effect = higher value; actives 1.2% (n = 96,000); activation fold at 20 µM; P05187; AID 696; in the data active = activation fold above about 2
# DAT uptake mod: human DAT dopamine uptake with cocaine, either direction; Q01959; LLC-PK1 hDAT cells, [14C]-dopamine uptake with cocaine IC80; actives deviate in either direction; B-score at 10 µM; actives 1.3% (n = 110,000);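 active = Z score or B-score, a plate-position-corrected score, falls beyond the plate's 99.7% confidence bounds, in either direction; inactive = both scores lie inside the 99.7% bounds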;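 also: scored against the spread of the other compound wells on the same plate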
# PostGolgi ctrl: inhibits growth of the yeast control strain | efflux-deficient yeast background strain, growth absorbance A615, 16 h | inhibition, % at 10 µM | actives 5% (n = 98,000)
# D1 mod: allosteric modulators of human D1 dopamine receptor | P21728 | HEK293 D1, CRE-luciferase, dopamine EC30 potentiation; actives deviate in either direction | B-score at 10 µM | actives 5.9% (n = 58,000) | AID 641;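 active = luminescence count or its row- and column-corrected plate score outside the 99.7% band of the plate's sample wells, on either side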
# Target sequence (P21728 whole entry, looked up): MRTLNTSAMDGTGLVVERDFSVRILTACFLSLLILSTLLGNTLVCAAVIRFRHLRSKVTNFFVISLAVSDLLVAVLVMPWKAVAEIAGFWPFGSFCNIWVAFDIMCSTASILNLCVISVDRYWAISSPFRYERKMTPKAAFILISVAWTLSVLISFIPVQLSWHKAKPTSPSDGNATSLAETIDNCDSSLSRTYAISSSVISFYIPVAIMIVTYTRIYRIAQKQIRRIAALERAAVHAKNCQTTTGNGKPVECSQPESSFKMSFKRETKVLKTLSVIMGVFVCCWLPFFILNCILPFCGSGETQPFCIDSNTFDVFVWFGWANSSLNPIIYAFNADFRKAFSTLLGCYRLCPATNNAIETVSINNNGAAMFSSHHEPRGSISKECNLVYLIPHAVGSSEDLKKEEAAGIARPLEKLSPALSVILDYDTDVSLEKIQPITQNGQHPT
# The depositor's hits bear a star; / = no result given. Rule as the data show it, unless noted: active = inhibition above about 30%; inactive = the rest.
SMILES,PostGolgi yeast,Cav32 inh,PLAP activator,DAT uptake mod,PostGolgi ctrl,D1 mod
COc1c(Cl)cc(-c2noc(C)c2C(=O)NC(C)C)cc1Cl,/,-0.13,/,0.2,/,0.21
Cc1c(Cc2ccccc2)sc(NC(=O)Cc2ccccc2)c1C(N)=O,/,-1.2,/,-0.031,/,/
COc1cc(/C=C2\S/C(=N/S(=O)(=O)c3ccc(C)cc3)NC2=O)c([N+](=O)[O-])cc1OC,/,-5.3*,/,0.32,/,/
Cc1ccc(-n2c(SCC(=O)NCC3CCCO3)nc3n[nH]c(C)c3c2=N)cc1Cl (stereo not drawn),3,1.5,1.2,1.1,-1,-0.79
O=C(c1ccccc1)c1ccc(CN2C(=O)c3ccccc3C2=O)o1,1,-2.7,1,3.4*,23,1
Cc1sc2ncnc(SCc3ccco3)c2c1C,-2,0.85,1,-1,8,0.53
CCN(CC)CCCN1C(=O)C(O)=C(C(=O)c2ccco2)C1c1ccc(OC(C)C)cc1 (stereo not drawn),-5,0.017,1.6,0.49,43*,0.38
COc1ccccc1/C=N/n1c(C)nnc1-n1nc(C)cc1C,-4,-0.03,0.9,-0.42,0,/
O=S(=O)(Nc1nnc(-c2ccccc2)s1)c1ccc(Cl)cc1,19,/,1.1,-3*,10,-0.48
Cc1cc2ccccc2n1CCNC(=O)Cc1ccccc1,-5,-0.14,1.2,0.1,6,/
O=C(N/N=C/c1ccc(Sc2ccccn2)o1)c1cc2ccccc2cc1O,-5,-5*,1.5,0.019,0,/
Cc1ccc2c(CSc3nc4ccccc4c(=O)n3CCCO)cc(=O)oc2c1C,-3,/,1.5,0.96,32*,/
Cc1cc(C)n(-c2nc3ccccc3nc2N2CCOCC2)n1,/,/,/,/,/,0.074
CCCNS(=O)(=O)c1ccc(OCC(=O)N2CCOCC2)cc1,/,0.83,/,-0.18,/,/
CCN1CCCC1CN(Cc1cc2cc(C)ccc2[nH]c1=O)C(=O)Nc1ccccc1OC (stereo not drawn),7,0.77,1.6,0.66,34*,-1.2
CCC(=O)OCc1c(C(F)(F)F)nn(C)c1Sc1ccc(F)cc1,7,-7.5*,1.1,-0.01,13,/
Nc1cc(Cl)ccc1C(=O)OCC(=O)NC1CCS(=O)(=O)C1 (stereo not drawn),3,-0.0078,0.9,-1.2,36*,/
CCNc1nc(NC(C)C)nc(OCCOC(=O)Nc2ccccc2)n1,/,-1.7,/,3.6*,/,/
CCOC(=O)c1cnc(SC)nc1Sc1ccccc1,0,-0.46,1,1.2,24,/
COc1ccc(C(=O)CN2C(=O)c3ccccc3C2=O)c(OC)c1C,-2,-5.2*,0.7,-0.21,-1,1.8
O=C(NCc1ccco1)c1cccn2c(=O)c3sccc3nc12,/,1.8,/,1.1,/,5*
CC(C)(C)n1nnnc1C(c1cccnc1)N1CCN(c2ccccc2F)CC1 (stereo not drawn),/,0.25,/,0.79,/,/
CN1CCN(c2ccccc2NC(=O)c2ccc(-c3ccccc3)cc2)CC1,15,0.6,1.4,4.9*,13,-3
Cc1cccc(S(=O)(=O)C(C#N)c2nc3ccccc3nc2N2CC(C)OC(C)C2)c1 (stereo not drawn),1,-2.5,1.4,-1.3,11,-0.19
O=C(Nc1cccc(F)c1)C1CC(=O)N(c2ccc(Cl)cc2)C1 (stereo not drawn),-3,-5.8*,0.8,0.52,10,-0.23
SMILES,PostGolgi yeast,Cav32 inh,PLAP activator,DAT uptake mod,PostGolgi ctrl,D1 mod
Cc1ccc(NCc2nnc(SCC(=O)NCCc3ccccc3)n2C)cc1,-1,0.63,0.9,0.28,13,-0.68
COc1cc2c(cc1O)CCN(C(=O)c1ccco1)C2C (stereo not drawn),3,0.91,0.9,-1.4,4,/
CCCCCCc1cc2cc(-c3nnc(-c4ccccc4O)o3)c(=O)oc2cc1O,10,-3.5*,1.3,0.48,0,/
O=C(CSc1ncn[nH]1)Nc1nnc(-c2ccccc2)s1,-1,0.47,2.3*,-0.23,6,-0.3
Cc1cccc(C)c1NC(=O)C(NC=O)c1ccc(N(C)C)cc1 (stereo not drawn),-6,0.85,1,0.21,3,-0.038
COc1ccc(C(=O)O/N=C/c2c(C(F)(F)F)nn(C)c2SCc2ccccc2Cl)cc1,3,-4.2,1.2,0.57,-3,/
COc1ccc2c(=O)c(-c3ccccc3)c(C)oc2c1,11,/,0.9,1.5,5,/
Cc1ccc(S(=O)(=O)N2CCC(C(=O)N3CCN(Cc4ccccc4)CC3)CC2)cc1,0,0.012,1.4,-0.77,24,0.15
NC(=O)C1(N2CCCCC2)CCN(Cc2ccc(F)cc2)CC1,6,-4.2*,0.9,-1.5,4,/
O=C(CSc1ncnc2ccccc12)Nc1ccc(N2CCOCC2)cc1,4,0.13,0.8,-0.23,-6,0.024
CCOc1ccccc1NC(=O)CCC(=O)Nc1ccccc1OCC,-5,0.41,1.1,1,8,/
Cc1ccc(-n2nc3ccc(N)cc3n2)cc1,-9,-0.033,0.8,-0.19,9,-4.4*
CCC(=O)N1CCN(c2ccc(OC)cc2[N+](=O)[O-])CC1,-2,0.72,0.9,-0.18,2,/
Cc1cccc(NC(=O)Cn2nnc(-c3cccs3)n2)c1C,-3,-0.12,0.8,-0.53,3,-1.1
O=C1N2CCSC2=NC1(Nc1ccccn1)C(F)(F)F (stereo not drawn),0,/,1,-0.73,48*,1.4
CC(C)(C)NC(=O)c1ccccc1-c1nc(-c2ccccc2Cl)no1,4,-2.8,1.5,-0.93,30*,0.56
CCOC(=O)c1cc2c(=O)n3cccc(C)c3nc2n(Cc2ccccc2Cl)c1=N,/,/,1.2,/,/,-0.33
Clc1ccc(N2CCN(c3cnc4ccccc4n3)CC2)cc1,-2,-1.7,1.1,-1,20,/
COCCN1Cc2cccc(C(=O)Nc3ccc(S(=O)(=O)N4CCCCC4)cc3)c2C1=O,/,/,/,/,/,6.8*
CC(=O)N(c1ccc(N(C(C)=O)S(=O)(=O)c2cccs2)cc1)S(=O)(=O)c1cccs1,0,0.41,1,0.63,66*,-0.035
C=C(C)C(=O)Nc1cccc(C2=NOC3(C2)C[C@H](C(N)=O)N(C(=O)c2ccccc2C(=O)c2ccccc2)C3)c1 (stereo partly drawn),/,-0.082,/,1.1,/,/
CC(=O)C1=C(c2ccccc2)NC(=O)NC1c1ccccc1OCC#N (stereo not drawn),-4,0.16,1,-0.66,2,-0.033
O=C(CN1C(=O)COc2ccccc21)N1CCc2ccccc2C1,/,0.58,/,-0.019,/,/
